Bioassay records deposited in PubChem by National Center for Advancing Translational Sciences (NCATS).
Most compounds without a hit are left out; they make up all but 4% or so of the library.
Caspase-7 inhib: qHTS Assay for Allosteric/Competitive Inhibitors of Caspase-7. AID 889, 2007. 75,000 compounds, 0.02% hits. Potency, µM (top dose mostly 57.5 µM), for inactives: at the highest dose activity change, negative = inhibition, most hits filed as inhibitors. recombinant caspase-7, Ac-DEVD-AFC fluorescence rate. P55210; active = well fitted inhibition curve with a large enough effect in the main read-out, with a control signal flat, not every such curve was filed as active; inconclusive = small, poorly fitted or top-dose-only effect, or a change in a side signal; also: % of control where 0% means no effect
Casp1 inh: qHTS Assay for Allosteric/Competitive Inhibitors of Caspase-1. P29466. Caspase-1 enzyme, Ac-WEHD-AFC fluorogenic rate. Potency, µM (top dose mostly 57.5 µM), inactives show top-dose activity change, negative = inhibition, actives largely listed as inhibitors. 75,000 compounds, 0.03% hits. AID 900, 2007;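 also: plate controls were vehicle for no effect and no substrate for full effect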
TSHR agonist: qHTS Assay for Agonists of the Thyroid Stimulating Hormone Receptor; Potency, µM (titrated, usually from 57.1 µM), for inactives: at the highest dose activation, actives largely listed as activators; HEK293-CNG-TSHR cells (CNG channel as cAMP sensor), membrane potential dye, cAMP; AID 926, 2007; Thyrotropin receptor (Homo sapiens), P16473; 73,000 compounds, 0.48% hits; active = well fitted activation curve with a large enough effect in the main read-out, with a control signal flat, not every such curve was filed as active; inconclusive = small, poorly fitted or top-dose-only effect, or a change in a side signal; inactive = no such curve, though single readings can be large or run the other way; % of control where 0% means no effect;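 also: the control signal comes from parental cells without the receptor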
Target sequence (P16473 whole entry, looked up): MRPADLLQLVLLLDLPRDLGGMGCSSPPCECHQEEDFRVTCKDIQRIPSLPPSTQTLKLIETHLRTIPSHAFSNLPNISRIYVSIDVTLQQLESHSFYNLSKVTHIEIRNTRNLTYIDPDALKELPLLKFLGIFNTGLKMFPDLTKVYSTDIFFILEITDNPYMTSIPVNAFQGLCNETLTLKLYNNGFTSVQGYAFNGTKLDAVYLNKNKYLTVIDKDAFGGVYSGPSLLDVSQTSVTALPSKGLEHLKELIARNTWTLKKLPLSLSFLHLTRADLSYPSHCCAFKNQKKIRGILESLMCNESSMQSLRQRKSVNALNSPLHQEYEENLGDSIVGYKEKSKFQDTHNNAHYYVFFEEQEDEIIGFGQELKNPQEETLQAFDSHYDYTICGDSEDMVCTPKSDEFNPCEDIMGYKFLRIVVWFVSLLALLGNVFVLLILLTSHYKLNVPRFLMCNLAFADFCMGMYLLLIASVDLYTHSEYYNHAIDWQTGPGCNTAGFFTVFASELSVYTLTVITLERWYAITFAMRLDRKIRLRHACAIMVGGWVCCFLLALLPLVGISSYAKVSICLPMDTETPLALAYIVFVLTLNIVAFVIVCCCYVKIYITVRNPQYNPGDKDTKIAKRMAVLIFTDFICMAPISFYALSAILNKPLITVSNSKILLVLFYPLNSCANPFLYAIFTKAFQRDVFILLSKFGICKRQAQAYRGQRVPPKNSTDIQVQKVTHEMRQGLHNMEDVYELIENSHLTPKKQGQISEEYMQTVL
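cAMP rise detected as CNG-channel membrane depolarization by fluorescent dye (emission 590 nm), 30 min after compound, following 60 min dye loading containing 100 uM RO 20-1724 at room temperature. Cells: TSHR/CNG HEK 293, with parental CNG HEK 293 as control.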
Bst PK mod: Pyruvate Kinase; Potency, µM; 51,000 compounds, 1.2% hits; purified pyruvate kinase, luminescence ATP production; ribose 5-phosphate activator present at AC10; in the data active = potency below about 11 µM; inconclusive = mostly about 12 µM to 25 µM;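 the screen sought inhibitors and activators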;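 also: scaled between full activation by ribose 5 phosphate and full inhibition by luteolin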
HEK293 cAMP ctrl: qHTS Assay for Agonists of the Thyroid Stimulating Hormone Receptor: Activators of Intracellular cAMP Concentrations in Parental HEK 293 | parental HEK293 CNG cAMP sensor, membrane potential fluorescence | Potency, µM (titrated, usually from 57.1 µM), without a hit: top-dose activation, usual class: activators | 73,000 compounds, 2.5% hits; also: % of control where 0% means no effect; nearly all actives have a fitted effect of over 55% in size
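Parental HEK 293 cells stably expressing a modified CNG channel (no TSHR) report cAMP rise as membrane depolarization. Membrane potential dye with 100 uM RO 20-1724 was loaded for 60 min at room temperature, then compound added for 30 min; fluorescence read at 590 nm.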
GBA activity: Glucocerebrosidase. Potency, µM. Lysosomal acid glucosylceramidase (Homo sapiens), P04062. 48,000 compounds, 1.1% hits. AID 360, 2006. purified enzyme, resorufin glucoside fluorescence (screen aimed at inhibitors), 20 min; in the data active = potency below about 15 µM; inconclusive = mostly about 16 µM to 33 µM;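 also: the screen sought inhibitors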
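Normal human glucocerebrosidase (0.2 nM final) was assayed with resorufin β-D-glucopyranoside (30 uM final) in 50mM citric acid/KH2PO4, 10mM sodium taurocholate, 0.01% tween-20, pH 5.9. Compounds were titrated; fluorescence (Ex 548, Em 600) read after 20 min at RT.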
Numbers without * were called inactive; i = inactive; ? = inconclusive; . = not tested or not shown; [ ] = dose if it differs, or a comment. Unless noted, calls follow the shape of the dose curve; as a rule, active = well fitted curve in the direction sought with a large enough effect; inconclusive = small, poorly fitted or top-dose-only effect, or another doubt; inactive = no such curve, though single readings can be large; an effect the other way counts as inactive or inconclusive. Potency is read from the fitted curve at half-maximal effect.

SMILES	Caspase-7 inhib	Casp1 inh	TSHR agonist	Bst PK mod	HEK293 cAMP ctrl	GBA activity
O=c1[nH]c(SCc2c(Cl)c(Cl)c(Cl)c(Cl)c2Cl)nc(=S)[nH]1	?	3%[11.5 µM]	1%[11.4 µM]	.	11%[11.4 µM]	.
CCN(c1ccccc1)c1cc(NC)[n+](C)c(C)n1	0%	2%	?	.	32µM*	.
NC1=N[C@H](c2ccc(Cl)cc2)N(c2ccc(S(N)(=O)=O)cc2)C(N)=N1	-2%[11.5 µM]	0%[11.5 µM]	-3%[11.4 µM]	.	7%[11.4 µM]	.
Nc1nnnn1/N=C/c1ccccn1	.	.	.	>26	.	.
CC(C)CC(=O)Nc1c2c(nn1-c1ccc(F)cc1)CSC2	-4%	-2%	?	.	?	.
COC(=O)/C=C\CCc1coc(/C=C\CNC(=O)OC)n1	2%[11.5 µM]	2%[11.5 µM]	-5%[11.4 µM]	.	1%[11.4 µM]	.
Cc1nc2sccn2c1-c1nc(-c2cc3ccccc3o2)cs1	-2%	-3%	?	?	?	.
CCCC[C@@H]1C[C@H]1C(NC(=O)c1ccccc1)c1ccccc1 (stereo partly specified)	-2%	1%	?	.	13µM*	.
Cc1c(=O)n(OCc2ccccc2)c2ccccc2[n+]1[O-]	0%	1%	1%[11.4 µM]	.	2%[11.4 µM]	.
O=C(Nc1nc(-c2ccc(Cl)s2)cs1)c1cccs1	-4%	-2%	?	?	25µM*	i
CN(C)/C=C/C(=O)c1nnn(C2CCCCC2)c1NC1CCCCC1	-8%	-3%	?	.	16µM*	.
COc1cc(NC(=O)CN2CCN(S(=O)(=O)c3ccc(C(C)C)cc3)CC2)cc(OC)c1	-1%	-3%	.	>57	27%	15*
O=C(c1ccc(C23CC4CC(CC(C4)C2)C3)o1)N1CCOCC1	1%	0%	13µM*	>57	19%	>77
c1ccc(C(Cc2nc(-c3ccncc3)no2)c2ccccc2)cc1	-1%	-2%	?	>57	16µM*	>77
c1ccc2c(N3CCCCC3)nc(N3CCCC3)nc2c1	-1%	-1%	?	>57	13µM*	i
CN(Cc1cccc2ccccc12)Cc1cccc2ccccc12	-1%[11.5 µM]	-2%[11.5 µM]	12%[11.4 µM]	.	17%[11.4 µM]	.
O=[N+]([O-])c1ccc([C@@H](Nc2ccccc2)c2ccc3cccnc3c2O)cc1	0%[11.5 µM]	3%[11.5 µM]	-3%[11.4 µM]	.	-1%[11.4 µM]	.
COc1nc(-c2ccc(Cl)cc2)ccc1-c1noc(-c2ccco2)n1	0%	-4%	0%	>57	14%	>77
N#C/C(=C\Nc1ccccn1)C(=O)c1ccco1	-3%[11.5 µM]	-5%[11.5 µM]	0%[11.4 µM]	.	1%[11.4 µM]	.
Cc1cc(NC(=O)c2ccc(NC(=O)c3cccs3)cc2)no1	0%	0%	-2%	>57	0%	2.4*
O=C(O)c1cccc(C[C@H](Br)C(=O)O)c1	0%[11.5 µM]	-1%[11.5 µM]	-2%[11.4 µM]	.	10%[11.4 µM]	.
O=C(O)c1ccccc1NS(=O)(=O)c1cccc2ccccc12	-11%	-3%	5%	.	-8%	.
N#C[C@@H](Cc1ccc(O)c(O)c1)C(=O)N1CCc2ccccc21	0%	2%	-2%	.	-15%	.
O=C(NC1CCCC1)C(c1cccs1)N(Cc1ccco1)C(=O)Cn1nnc(-c2cccs2)n1 (stereo unspecified)	-1%	-3%	?	>57	20µM*	11*
COc1cccc(NC(=O)c2ccccc2-c2nc(-c3ccc(Cl)cc3)no2)c1	-3%	-6%	?	>57	?	>77
SMILES	Caspase-7 inhib	Casp1 inh	TSHR agonist	Bst PK mod	HEK293 cAMP ctrl	GBA activity
CCC1CCc2c(sc3ncnc(N4CCOCC4)c23)C1 (stereo unspecified)	0%	-2%	?	i	32µM*	.
Cc1cccc(-n2nnnc2SC(C)C(=O)NCCC2=CCCCC2)c1 (stereo unspecified)	-5%	-6%	?	>11	13µM*	>77
CC(C)CC(c1nnnn1C1CCCC1)N1CCN(C(=O)c2ccco2)CC1 (stereo unspecified)	0%	1%	?	>57	7.9µM*	>77
O=c1cc(-c2ccccc2O)oc2c1ccc1ccccc12	0%	0%	?	.	?	.
COc1ccc(N/C(N)=N/c2nc(CSc3ccc(C)cc3)cc(=O)[nH]2)cc1	-1%	-6%	4%	>57	0%	9.7*
Cc1ccc(-c2nc(C#N)c(N3CCCCC3)o2)cc1	-1%	-4%	20%	.	10%	.
N=C(N)C(N=Nc1ccccc1)C(=N)N (stereo unspecified)	-2%[11.5 µM]	-2%[11.5 µM]	-1%[11.4 µM]	.	-1%[11.4 µM]	.
COc1ccc(Cn2c(-c3ccco3)nc3oc4cc(OC)ccc4c(=O)c3c2=O)cc1	-9%	0%	3.2µM*	>57	-2%	>77
O=C(NCc1ccco1)c1cc(-c2cccnc2)nc2ccccc12	-2%	-2%	20%	>57	9%	>77
Cc1cccc(N(CC(=O)NC2CCCCC2)C(=O)c2c(C)noc2C)c1	0%	1%	?	>57	16µM*	>77
CCOC(=O)c1cnc2c(-c3ccccc3)c(C)nn2c1N	-3%	0%	?	>57	?	>77
COc1ccc2cc3c(N)c(C(=O)N4CCCC4)sc3nc2c1	-15%	-13%	-15%	?	2%	>77
Clc1ccccc1-c1ccc2ncnc(NCCN3CCOCC3)c2c1	-7%	-5%	11%	.	20%	.
NC(=O)c1ccc(-c2ccc(Br)cc2)o1	-2%	-3%	5%	5.1*	-2%	>77
Cc1ccc(S(=O)(=O)N2CCC(C(=O)O)(c3ccccc3)CC2)cc1	0%[11.5 µM]	5%[11.5 µM]	12%[11.4 µM]	.	-8%[11.4 µM]	.
COc1cccc(N2CCN(Cc3nc(N)nc(Nc4ccccc4OC)n3)CC2)c1	-1%	-2%	19%	>57	14%	3.9*
CCCn1c(SCC(=O)Nc2ccccc2N2CCCCC2)nc2c1c(=O)n(C)c(=O)n2C	0%	-3%	?	>57	1µM*	>77
COc1cc(-c2nnc(SCC(=O)c3ccc(C)cc3)o2)cc(OC)c1OC	3%	-2%	?	>57	?	i
NS(=O)(=O)c1cc2c(cc1Cl)=NC(CCC(=O)O)=NS=2(=O)O	-1%[11.5 µM]	-1%[11.5 µM]	1%[11.4 µM]	.	-4%[11.4 µM]	.
COc1ccc(S(=O)(=O)N2CCCCC2)cc1C(C)C	-2%	-2%	?	>57	32µM*	>77
O=c1c2c(nc3cc(-c4ccc(F)cc4)[nH]n13)CCCC2	-6%	-5%	-4%	5.3*	7%	?
Cc1cccc(-c2nnc(-c3ccc(N)cc3)o2)c1	0%	1%	9%	9*	4%	>77
O=C(c1cc(C(F)(F)F)cc(C(F)(F)F)c1)N1CCC2(CCCN(c3ccncc3)C2)CC1	-1%	0%	?	.	7.9µM*	.
CC1CC(C)CN(c2oc(-c3ccco3)nc2C#N)C1 (stereo unspecified)	2%	-3%	?	>57	16µM*	>77
O=C(O)CSCCc1ccccc1	1%[11.5 µM]	-1%[11.5 µM]	1%[11.4 µM]	.	12%[11.4 µM]	.
Cc1ccc(Cc2c(C)nc3nc(SCC(=O)NCc4ccco4)nn3c2C)cc1	-2%	-3%	?	>57	16µM*	>77
